ChEMBL document CHEMBL4513216, “Probing the Open Global Health Chemical Diversity Library for Multistage-Active Starting Points for Next-Generation Antimalarials” (ACS Infect Dis, 2020)
About 8,600 (12%) of roughly 69,000 compounds showed an effect of 50% or more. The list comes from a sample in which strong results are over-represented; it also holds similar structures and randomly drawn compounds.

Tested on: Plasmodium berghei
Assay: Screen against P. berghei liver stage (PbLuc), transformed with Luciferase, at 10uM
Format: functional, HepG2
Conditions: tested at 10 uM

SMILES	INHIBITION
Cc1ccc(CNC(=O)Nc2nccs2)cn1	-31.8%
O=C(C1=COCCO1)N1CC(Oc2nc3c(Cl)cccc3s2)C1	74.6%
COc1ncccc1CN1Cc2nccn2CC(CN2CCCC2)C1 (configuration not stated)	72%
Cc1cc(C(F)(F)F)nn1CC(C)C(=O)Nc1ccccn1 (configuration not stated)	-22.2%
COc1cccc(N2CC3(CCN(C(=O)NC(C)C)C3)CC2=O)c1 (configuration not stated)	-11.2%
COC[C@@]12CCO[C@@H]1CCN(C(=O)C1CCOCC1)C2	13.1%
CCC1=NC(SCC(=O)c2ccc(OC)cc2)c2cc(CC)sc2N1 (configuration not stated)	36.6%
CN(C)c1ncccc1CNc1cc(N2CCCC2CO)ncn1 (configuration not stated)	26.4%
Cc1cncc(C2CCN(Cc3cnc(C)nc3)CC2)n1	36.44%
Cc1ccccc1Cc1nc(CSc2nnc(N)n2C2CC2)no1	67.8%
c1cc(-c2n[nH]cc2-c2ccnc(N3CCCCCC3)n2)ccn1	50.1%
Cn1cc(CN2CCC(c3ccncc3)CC2)cn1	23.35%
CC(NCCn1cccn1)c1cc(F)ccc1F (configuration not stated)	53.8%
Cc1nn(C)c(Cl)c1C1CCCN1C(=O)c1cnccn1 (configuration not stated)	25.1%
Cn1cnc2c1CCN(CCCOc1ccc(S(C)(=O)=O)cc1)C2	49%
COc1ccc(CCC(=O)N2CCN(c3nc(C)ns3)CC2)cc1	6.7%
O=C(O)C1(n2ccc(-c3ccco3)n2)CCN(Cc2ccccn2)CC1	4.1%
COCC1CN(Cc2c(C)noc2C)Cc2ccnn2C1 (configuration not stated)	15.9%
COc1ccc2c(c1)C(C(=O)NCCCN1CCN(C)CC1)CC(=O)N2 (configuration not stated)	26%
Cc1ccc(CN2CCN(Cc3ccc4nonc4c3)CC2=O)cc1	5.78%
Cc1noc(CN(C)c2ccccc2)n1	29.8%
COc1cc(C(=O)NS(=O)(=O)c2cccc(C#N)c2)cc(Cl)c1OC	-5.25%

SMILES	INHIBITION
Cc1nn2cc(CCNC(=O)c3cc(C(C)C)nn3C)nc2s1	82.7%
O=C(CN1CCN(c2nccs2)CC1)Nc1cccnc1	-24.2%
Nc1cc2c(nn1)CCN(C(=O)CC1CCCCC1)C2	50.3%
CN1C[C@@H]2CN(Cc3ccsc3)CCC[C@]2(C(=O)O)C1	-64.1%
Cc1cc(N)nc(SC2CCN(c3ccccc3)C2=O)n1 (configuration not stated)	6.94%
O=C1NC2(CCN(Cc3cccnc3)CC2)CC1c1cccnc1 (configuration not stated)	-12.1%
CC(C)Nc1ccc2c(c1)C1(CCOCC1)C(=O)N2c1ccsc1	52.3%
Cn1nc(C(=O)N2CCC(Oc3ccc(C#N)cn3)CC2)ccc1=O	25.8%
CCn1nc(C)c2nc(C)nc(NCCc3ccc(C)cc3)c21	62.7%
CCCOc1cccc(C(=O)Oc2cc(=O)n3cccc(C)c3n2)c1	22.6%
c1ccc(OC[C@H]2CCC[C@]23CN(Cc2nccs2)CCO3)nc1	38.7%
CC(=O)N1CC[C@@H]2O[C@@H](COCC(=O)N3CCCC3)CC[C@@H]21	52%
O[C@]1(c2ccccn2)CC[C@@H]2CN(Cc3cccc4ncccc34)C[C@@H]21	27.9%
CCOCC1CN(CCN2CCCCC2)Cc2cnn(C)c21 (configuration not stated)	36.9%
COc1ccc(C)cc1S(=O)(=O)N[C@H]1CN(C(C)=O)C[C@@H]1C1CC1	35.4%
CS(=O)(=O)N1CC[C@@H]2[C@@H](CCC(=O)N2CCC2=CCCCC2)C1	19.4%
Cc1nn(CC(C)C)c(C)c1CC(=O)N1CCCC(NS(C)(=O)=O)C1 (configuration not stated)	17.1%
CCn1nc(C)cc1C(=O)N1CCC(Nc2ccc(C)nn2)CC1	57.7%
CCO[C@@H]1CO[C@@]2(CCCN(C(=O)COc3ccccc3OC)C2)C1	15.8%
COC(=O)COn1c(SCC(=O)OC)nc2ccccc2c1=O	28.3%
CCOc1nnc(CN(CC)CC(=O)NC(C)(C)C)s1	24.7%
COc1cc(Br)c(CNC(C)c2nnc3n2CCC3)cc1OC (configuration not stated)	47.1%

SMILES	INHIBITION
CC(C)N1[C@H](Cn2cncn2)C[C@@H]2CN(Cc3ccsc3)CC[C@@H]21	47.5%
CC(C)n1cc(CN2CCCN(C(=O)C(C)n3cncn3)CC2)cn1 (configuration not stated)	26.4%
Cc1nn(CC(=O)O)c2nccc(-c3ccc(F)cc3)c12	39.5%
O=C(c1ccccn1)N1C[C@H]2CC[C@@H](C1)N(C(=O)CCc1cccs1)C2	21.8%
Cc1nccc([C@@H]2C[C@@H]3CCN(S(=O)(=O)C4CC4)C[C@H]3O2)n1	-37.9%
Cc1ccc(NCc2ccc(C#N)cc2)c(CN(C)C)c1	86.7%
Cn1ncc2c1NC(=O)CC2c1cccs1 (configuration not stated)	-3.77%
CN(Cc1ccsc1)C(=O)c1ccc2c(c1)NC(=O)CO2	6.8%
Cn1c(CN2CCOCC2)nnc1C1CCN(C(=O)C2CCCC2)CC1	50.1%
CCSCCC(=O)NS(=O)(=O)c1ccc2c(c1)OCCO2	41.9%
CCNc1ccnc(NC2CCN(S(C)(=O)=O)CC2)n1	72.3%
c1cc2nc(C3CCNCC3)nn2cc1NC1CCC1	40.3%
O=C(CNC(=O)c1ccccc1Cl)Nc1nccs1	-9.72%
Cn1ncc2c1C(COCC1CC1)CN(Cc1ccncc1)C2 (configuration not stated)	22.2%
NC(=O)N1Cc2nccn2CC(Cn2ncccc2=O)C1 (configuration not stated)	61.9%
Cc1ccc(C#N)c(N2CCC3(CCCN(C4CCOCC4)C3=O)C2)n1 (configuration not stated)	-20.8%
CN(C)CCN1C(=O)CCCC12CCCN(Cc1cccs1)C2 (configuration not stated)	-3.58%
O=C(NCCN1CCOCC1)c1nc2ccccc2c(=O)[nH]1	45.7%
COc1cc(C2Nc3cc(Cl)ccc3C3=NCCN32)ccc1O (configuration not stated)	-43%
COCc1nc(C(=O)NS(=O)(=O)c2ccc(F)c(F)c2)cs1	21.1%
CC(CNC(=O)c1cc(Cl)ccc1I)N1CCCC1 (configuration not stated)	30.5%
COc1ccc(CN2CCc3nc4ccsc4c(=O)n3CC2)c(C)c1C	92.9%

SMILES	INHIBITION
CC(C)NC(=O)N1CCN(C(=O)C2CCOCC2)CC2(CNC(=O)C2)C1 (configuration not stated)	1.9%
NC(=O)CN1CCC(C(=O)NCCc2nc(-c3ccccc3)cs2)CC1	-53.6%
COc1cccc(CN2CCC3(CCN(C(=O)[C@H]4CCCO4)CC3)C2)c1	43.2%
Cc1ccc(C(=O)N(C)Cc2ccc3c(c2)OCO3)c(=O)[nH]1	17.8%
Cc1cc(C)nc(CN(C)c2nc(C3CCCC3)nc3c2cnn3C)c1	0.87%
CS(=O)(=O)N1CC[C@H]2[C@H](C[C@@H](Cn3cncn3)N2CC2CC2)C1	-28.2%
COCCNC(=O)[C@H]1C[C@@H]2CCN(c3ccncn3)C[C@H]2O1	7.53%
CCOC1CCN(C(=O)Nc2ccc(=O)n(C)c2)CC1	33%
COc1cccc(CNc2cc(C)nc(-c3ccncc3)n2)c1OC	85.2%
CCc1ccc(CN2CCNC(C(=O)N3CCN(C)CC3)C2)nc1 (configuration not stated)	-14.1%
O=C(NCCc1cccs1)[C@]12COC[C@H]1CN(Cc1ccncc1)C2	54.8%
CC(=O)N1CCCC1C(=O)NCCOc1ccc(C(C)C)cc1 (configuration not stated)	29.4%
Cc1cn2c(n1)CCC(NC(=O)CCCOCc1ccccc1)C2 (configuration not stated)	53.4%
COc1ccc(CN2CCn3cc(CN4CCN(C)CC4)nc3C2)cc1	40.4%
COc1ccc(F)cc1NC(=O)NCC1(C)COC1	25.25%
CCCNC(=O)c1cccc(CNCc2csc(C(C)C)n2)c1	55.1%
COCCNC(=O)Cn1cc(OCc2ccc(F)cc2)c(=O)cc1CO	26.9%
O=C(CC1CCCCC1)NC1CCCc2nc(N3CCOCC3)ncc21 (configuration not stated)	25.6%
N#CCCN(CC(=O)Nc1ccc(Br)cc1Cl)Cc1cccnc1	64.3%
CC1CN(CC(=O)NCc2cccs2)CCN1c1nccs1 (configuration not stated)	36.1%
CCC1CNCc2cc3c(C)ccc(C)c3nc2O1 (configuration not stated)	21.7%
CC(C)(C)C(=O)N[C@H]1CC[C@H](Nc2nccc(-c3ccncc3)n2)C1	18.7%

SMILES	INHIBITION
CCN(Cc1ccc(C(C)=O)cc1)CC1CCOCC1	14.6%
Cc1nc(CN2C(=O)CCC23CCN(c2ncccn2)CC3)cs1	-38.1%
CCc1nnsc1C(=O)N(C)Cc1nnc2n1CCC2	22.9%
CC(C)(C)c1nc(NS(=O)(=O)c2ccccc2F)no1	82.2%
Cc1nc(-c2ccccc2)cc(C2CCNCC2)n1	-25.3%
Cc1nccc(N[C@H]2CN(CCC(=O)NC3CCCC3)C[C@@H]2C2CC2)n1	26.5%
O=C(C1CCOCC1)N1C[C@@H]2[C@@H](C1)OCC(=O)N2CC1CC1	7.96%
O=C(NC[C@H]1OC[C@@H]2CCN(Cc3ccco3)C[C@@H]21)c1ccsc1	23.5%
Cc1nc(C)n(CCNC(=O)C(C)n2ccnc2C(C)C)n1 (configuration not stated)	-23.7%
Cc1nc(-c2ccc(CO)cc2)cc(C2CCNCC2)n1	23.9%
COc1ccc(CC(C)(O)CNC(=O)c2cccs2)cc1 (configuration not stated)	-18%
Cc1cc(C[C@@H]2COC[C@H]2NCc2ccc(C(F)(F)F)cc2)on1	31.6%
O=S(=O)(C1CC1)N1CCC2(COCc3cnc(-c4cccnc4)nc32)C1 (configuration not stated)	32.1%
Cn1ccnc1CN1CCN(CC(O)c2ccccc2)CC1 (configuration not stated)	4.52%
CC(C)C(C)NC(=O)Nc1cccc(OCC#N)c1 (configuration not stated)	-16%
Cc1nnc(N2CCOC(C)C2)c(C#N)c1C (configuration not stated)	7.4%
CCCc1cc(C(=O)N(C)Cc2cccc3cnccc23)n(C)n1	6.33%
Cc1ccc([C@@]2(O)CC[C@@H]3CN(S(=O)(=O)C(C)C)C[C@@H]32)cc1	3.91%
O=C1NCCN1CCNCC1(O)CCCN(CCC2CCCCC2)C1=O (configuration not stated)	-48.7%
